Common to all, as to assay: NCI-60 one-dose screen, 48 h (100 = growth as untreated, 0 = no growth, -100 = all killed)
Common to all, as to details: 10 µM unless noted

Assay [1] concerns EKVX NSCLC.
Assay [2] has as its system SN12C renal.
Assay [3] concerns UO-31 renal.
In assay [4] the test system is TK-10 renal.
Assay [5] concerns ACHN renal.
The test system of assay [6] is CAKI-1 renal.
Assay [7] relates to A498 renal.
The subject of assay [8] is CCRF-CEM leukemia.
The subject of assay [9] is MOLT-4 leukemia.
Assay [10] relates to SR leukemia.
For assay [11], the system named is RPMI-8226 leukemia.
In assay [12] the test system is OVCAR-8 ovarian.
For assay [13], the system named is OVCAR-5 ovarian.
The test system of assay [14] is OVCAR-4 ovarian.
The subject of assay [15] is SK-OV-3 ovarian.
The subject of assay [16] is IGROV1 ovarian.
Assay [17] concerns OVCAR-3 ovarian.
Assay [18] concerns HS 578T breast.
The subject of assay [19] is NCI/ADR-RES ovarian.
For assay [20], the system named is T-47D breast.

This note sets out measurements from PubChem BioAssay (NCI).

About 83,000 compounds went through this panel and 20% of them were active in at least one assay; those are over-represented in the sample as a whole.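 48-hour exposure, single concentration, 96-well plates; percent growth endpoint where 0 means no net growth. Active: below 10.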 Values without a mark were called inactive. Activity calls are given as the source filed them.

On to `O=C(c1ccc(Cl)cc1)C1[C@H](c2ccc(Cl)cc2)[C@@H](c2ccccc2)NC12C(=O)Nc1ccc(Br)cc12` (some centres not stated), for which the growth in assay [1] is 43.6%; in assay [2], -48.8% (active); in assay [3], 28.5%; in [4], 50.4%; in assay [5], 14.3%; in assay [6], 27.6%. The growth is 59.2% in assay [7]; 36.8% in assay [8]; 6.17% (active) in assay [9]; -5% (active) in [10]; 18.2% in assay [11]; 38.3% in [12]. Besides, the growth in assay [13] was 52.8%; in assay [14] it was 44.6%; in [15], 101%; in [16] it was 35.9%; in assay [17], 25.5%; in assay [18], 58.2%. In addition, the growth in assay [19] was 28.8%; in assay [20] it was 31.2%.

As to `CCOC(=O)c1c(NC(=O)c2cccc(C(F)(F)F)c2)sc2cc(O)ccc12`, the growth in assay [1] was 84.8%; in [2], 89.4%; in [3], 60.1%; in [4], 183%; in assay [5] it was 93.4%; in [6], 96.7%. The growth is 77.1% in assay [7]; 63.5% in [8]; 81.6% in assay [9]; 101% in assay [10]; 73.9% in assay [11]; 105% in [12]. The growth in assay [13] is 98.4%; in [14] it was 104%; in assay [16], 75.7%; in [17] it was 98.6%; in assay [18], 88.1%; in [20], 64%.

`CCN1C(=S)N(CC)C2C1NN=C1SC(c3ccccc3)=CC(=O)N12` (configuration not stated): the growth in assay [1] was 106%; in [2], 110%; in assay [3] it was 113%; in assay [4] it was 103%; in assay [5], 103%; in assay [6], 98.6%. The growth was 118% in assay [7]; 97.5% in [8]; 97.7% in [9]; 52.1% in assay [10]; 107% in assay [11]; 99.4% in assay [12]. Also, the growth in assay [13] is 107%; in [14], 115%; in assay [15], 110%; in assay [16] it was 109%; in assay [17] it was 119%; in assay [18] it was 114%. In addition, the growth in assay [19] is 99.6%; in assay [20] it was 108%.

Take `O=C(CSc1nc2sc3c(c2c(=O)n1-c1ccc(Cl)cc1)CCCC3)NNC(=O)Nc1ccc(Cl)c(C(F)(F)F)c1`: the growth is 41% in assay [1]; 32.3% in [2]; 30.4% in assay [3]; 38.3% in assay [4]; 13.3% in assay [5]; 34.6% in [6]. Besides, the growth is -15.5% (active) in [7]; 13.5% in [8]; 6.67% (active) in [9]; 8.77% (active) in [10]; 0.887% (active) in assay [11]; 27.2% in assay [12]. Also, the growth in assay [13] is 49.4%; in assay [14], 16%; in [15], 74.9%; in [16] it was 29.7%; in assay [17], 4.44% (active); in assay [18], 69.4%. Besides, the growth in assay [19] was 61%; in assay [20] it was -34.2% (active).

Take `CC(=O)c1ccc(Nc2nc(SC(C)C)nc(-c3ccccc3)c2C#N)cc1`: the growth was 111% in assay [1]; 97% in assay [2]; 82.1% in assay [3]; 101% in assay [4]; 86.2% in [5]; 88% in assay [6]. In addition, the growth in [7] is 42.3%; in [8], 96.1%; in assay [9], 96.4%; in assay [10], 91.5%; in assay [11], 95%; in [12] it was 95.7%. For the same compound, the growth in assay [13] is 100%; in assay [14] it was 94.9%; in assay [15], 103%; in [16], 89.7%; in assay [18] it was 90.6%; in assay [19], 92%. For the same compound, the growth in assay [20] is 81%.

With `CNC(=O)c1cc(-c2ccc(NC(=O)Nc3ccc(N4CCOCC4)c(C(F)(F)F)c3)cc2)nc2cccnc12`, the growth in assay [1] is 76.6%; in [2] it was 41.6%; in assay [3], 43.2%; in assay [4], 156%; in assay [5] it was 50.8%; in assay [6] it was 64%. Moreover, the growth in [7] is 79.9%; in assay [8], 40.5%; in assay [9] it was 34.6%; in [10], 13.6%; in assay [12] it was 49.9%; in assay [13], 91.4%. In addition, the growth in [14] was 49.3%; in [15] it was 93.4%; in assay [16], 57.5%; in assay [18] it was 32.2%; in assay [19], 68.6%; in assay [20], 39.6%.

Consider `COc1cc2cc(Oc3ccc(NC(=O)c4cccc(C(F)(F)F)c4)cc3)c(C)nc2cc1OCCN1CCCCC1`, for which the growth in assay [1] is 93.2%; in [2] it was 76.2%; in [3], 69.3%; in [4] it was 143%; in assay [5] it was 80.5%; in assay [6], 57.4%. Besides, the growth in assay [7] was 78.6%; in assay [8], 6.44% (active); in assay [9], 1.53% (active); in assay [10], -40.6% (active); in assay [11], -10.4% (active); in assay [12], 62.6%. The growth in assay [13] was 98.7%; in assay [14], 68.1%; in [15] it was 101%; in assay [16] it was 81.5%; in [18] it was 70%; in [19] it was 75.4%. Besides, the growth in [20] is -25.8% (active).

Consider `CO/N=C1\CCc2c(sc(NC(=O)c3cccc(C(F)(F)F)c3)c2C(N)=O)C1`, for which the growth in assay [1] is 30.7%; in assay [2], 15.6%; in [3], -16.4% (active); in assay [4] it was -17.1% (active); in [5], -23.7% (active); in assay [6], 11.3%. Also, the growth is -43.3% (active) in assay [7]; 67.9% in assay [8]; 84.1% in assay [9]; 37.1% in assay [10]; 35.4% in [11]; 20.9% in assay [12]. Further, the growth in assay [13] was 41.4%; in [14], -45.4% (active); in assay [16], 11.9%; in assay [17], 7.66% (active); in [18], 5.79% (active); in assay [20], -18.5% (active).
